PfHsp90 set2 = growth inhibition of PfHsp90-expressing yeast, primary screen, antimalarial PfHsp90 inhibitor project, S. cerevisiae, BacTiter-Glo luminescence, single point, set 2 | AID 504621, 2011 | inhibition, % at 9.4 µM | actives 0.32% (n = 310,000) | BacTiter-Glo ATP, 48 h; yeast lacking PDR1 and PDR3 efflux regulators;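 active = every replicate shows inhibition above about 80%, whatever the replicate mean, limit read from the data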;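 note: 0% = DMSO neutral controls and 100% = 20 µM radicicol positive controls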
tim23-1 inh = growth inhibitors of tim23-1 mutant yeast, primary screen, luminescence, uHTS. actives 1.3% (n = 330,000). inhibition, % at 20 µM. S. cerevisiae tim23-1 growth, BacTiter-Glo luminescence, 24 h;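 active = growth inhibition of the mutant yeast at or above 50%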;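 note: temperature-sensitive mutant grown at 25 °C; plate controls were DMSO-treated mutant yeast for no effect and medium wells lacking yeast for full effect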
tim10-1 inh = growth inhibitors of tim10-1 mutant yeast, primary screen, luminescence, uHTS. S. cerevisiae tim10-1 ts strain growth, BacTiter-Glo, 24 h. inhibition, % at 20 µM. actives 2.2% (n = 330,000). AID 463190, 2010;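 active = inhibition of at least 40%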;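 note: mutant grown at 25 °C; 0% = DMSO wells with yeast and 100% = wells holding no yeast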
V-ATPase pH = regulators of yeast V-ATPase proton pumping, primary screen, pHLuorin cytosolic pH fluorescence; S. cerevisiae; response, % at 10 µM; actives 0.37% (n = 350,000); in the data active = response mostly above about 7.3%, no sharp cut-off; inactive = mostly below about 5.4%; note: actives read high
TIM10 inh = growth inhibitors of isogenic TIM10 control yeast, primary screen, counter-screen for tim10-1 yeast inhibitor project, luminescence, uHTS; S. cerevisiae TIM10 strain growth, BacTiter-Glo luminescence, 24 h; inhibition, % at 10 µM; actives 1.4% (n = 330,000); AID 463195, 2010;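 active = inhibition of 40% or more at the single tested concentration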;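 note: wild-type TIM10 isogenic control strain grown at permissive 25 °C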
SKKanGAS inh = S. pyogenes SKKanGAS growth inhibitors in kanamycin, primary screen, streptokinase expression inhibitor project, SKKanGAS strain, BacTiter-Glo luminescence; 6 h; inhibition, % at 7.5 µM; AID 1662, 2009; actives 1.3% (n = 300,000);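 active = mean replicate score, as percent of positive control median, at least 50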;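 note: strain carries kanamycin resistance gene driven by streptokinase promoter and grows in 40 µg/ml kanamycin; loss of luminescence reflects streptokinase promoter inhibition or plain growth inhibition; 0% = median of DMSO wells and 100% = positive control at its reference dose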
tim10-1 conf = growth inhibitors of tim10-1 mutant yeast, confirmation, single concentration, luminescence, S. cerevisiae; shares compounds with tim10-1 inh; S. cerevisiae tim10-1 ts strain growth, BacTiter-Glo, 24 h; inhibition, % at 20 µM; actives 56% (n = 7,400);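 active = inhibition of yeast growth at or above a set limit in either of two repeat tests at 20 µM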;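 note: tim10-1 mutant grown at permissive 25 °C to find synthetic lethal compounds; 0% = DMSO yeast wells and 100% = medium wells without yeast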
An asterisk follows results filed as active. Most compounds without a hit are left out; they make up all but 4.6% or so of the library.

Screening CCC(=O)Nc1nc2ccccc2n1Cc1ccccc1 returned PfHsp90 set2 4, tim23-1 inh 8, tim10-1 inh 28, V-ATPase pH -2, TIM10 inh 10 and SKKanGAS inh 6.
O=C(N/N=C/c1ccc([N+](=O)[O-])o1)c1cn(-c2ccccc2)nc1-c1ccccc1 was read as PfHsp90 set2 6, tim23-1 inh 36, tim10-1 inh 54*, V-ATPase pH 0, TIM10 inh 30, SKKanGAS inh 22 and tim10-1 conf 28.
`COc1cc(OC)cc(C(=O)Nc2nc(-c3ccccc3)c(-c3ccccc3)o2)c1` gave PfHsp90 set2 6, tim23-1 inh 10, tim10-1 inh 44*, V-ATPase pH 2, TIM10 inh 21, SKKanGAS inh 90* and tim10-1 conf 33*.
Screening CC1=C(C(=O)Nc2ccccc2C(F)(F)F)C(c2sccc2C)NC(=S)N1 (stereo not drawn) returned PfHsp90 set2 4, tim23-1 inh 7, tim10-1 inh 12, V-ATPase pH 0, TIM10 inh 6 and SKKanGAS inh 0.
`COc1ccc(C(=O)O/N=C(\N)c2ccccc2Cl)cc1OC` gave PfHsp90 set2 21, tim23-1 inh 31, tim10-1 inh 63*, V-ATPase pH 0, TIM10 inh 29, SKKanGAS inh 1 and tim10-1 conf 52*.
For S=c1nc(-c2ccccc2)[nH]c2ccc(Br)cc12 the results were PfHsp90 set2 -14, tim23-1 inh 26, tim10-1 inh 43*, V-ATPase pH 0, TIM10 inh 37, SKKanGAS inh 2 and tim10-1 conf 15.
For CC1CCCC2(C1)NC(=S)c1c(sc3c1CCCC3)N2 (stereo not drawn) the results were PfHsp90 set2 5, tim23-1 inh 31, tim10-1 inh 42*, V-ATPase pH 0, TIM10 inh 12, SKKanGAS inh 16 and tim10-1 conf 23.
For O=C(c1ccc(-c2cccc(Cl)c2)o1)N1CCN(c2ccc([N+](=O)[O-])cc2)CC1 the results were PfHsp90 set2 28, tim23-1 inh 39, tim10-1 inh 24, V-ATPase pH -1, TIM10 inh 13 and SKKanGAS inh 5.
For COc1ccc(S(=O)(=O)N2CCC(C(=O)NCCCc3ccccc3)CC2)cc1 the results were PfHsp90 set2 -2, tim23-1 inh 15, tim10-1 inh 13, V-ATPase pH -1, TIM10 inh 1 and SKKanGAS inh 1.
For COc1ccc(/C=N/Nc2ncnc3sc4c(c23)CCCC4)cc1OC the results were PfHsp90 set2 -14, tim23-1 inh 11, tim10-1 inh 41*, V-ATPase pH 3, TIM10 inh 26, SKKanGAS inh 2 and tim10-1 conf 18.
Cc1ccc(NC(=O)C2CCCN(c3ncnc4c3nc3n4CCCCC3)C2)cc1Cl (stereo not drawn) was read as PfHsp90 set2 -37, tim23-1 inh -2, tim10-1 inh 29, V-ATPase pH 0, TIM10 inh -7 and SKKanGAS inh 16.
Clc1cccc(Cl)c1CSc1nnc(-c2sccc2-n2cccc2)o1 was read as PfHsp90 set2 -4, tim23-1 inh 22, tim10-1 inh 12, V-ATPase pH -2, TIM10 inh 12 and SKKanGAS inh -9.
Screening CC(C)c1ccc(S(=O)(=O)/N=C2/C=CC(=O)c3ccccc32)cc1 returned tim23-1 inh 34, tim10-1 inh 43*, TIM10 inh 20 and tim10-1 conf 29.
CCN(CC)C(=S)SCC(=O)Nc1nc(-c2ccccc2)c(-c2ccccc2)o1 was read as PfHsp90 set2 -13, tim23-1 inh 18, tim10-1 inh 41*, V-ATPase pH 8, TIM10 inh 19, SKKanGAS inh 83* and tim10-1 conf 12.
For COc1ccccc1NC(=O)COC(=O)C12CC3CC(CC(Cl)(C3)C1)C2 the results were PfHsp90 set2 -17, tim23-1 inh 32, tim10-1 inh 2, V-ATPase pH 1, TIM10 inh 2 and SKKanGAS inh -2.
For O=C1NC(=O)C2(CCCC2c2ccccc2)N1 (stereo not drawn) the results were PfHsp90 set2 1 and V-ATPase pH -3.
For COc1ccc(OC)c(NC(=O)CCC(=O)Nc2nnc(C(C)C)s2)c1 the results were PfHsp90 set2 -8, tim23-1 inh -2, tim10-1 inh -3, V-ATPase pH -2, TIM10 inh 4 and SKKanGAS inh -5.
`CC(=O)N1CCc2cc(Br)cc(S(=O)(=O)NCCCN(C)Cc3ccccc3)c21` gave PfHsp90 set2 -19, tim23-1 inh 10, tim10-1 inh -15, V-ATPase pH -4, TIM10 inh -9 and SKKanGAS inh -3.
`Cc1ccc(-c2nc(C#N)c(NCc3cccc4c3OCO4)o2)cc1` gave PfHsp90 set2 -11, tim23-1 inh 32, tim10-1 inh 44*, V-ATPase pH -3, TIM10 inh 19, SKKanGAS inh 0 and tim10-1 conf 10.
CC(=O)C[C@H]1c2ccccc2S(=O)(=O)N1c1ccccc1 was read as PfHsp90 set2 5, tim23-1 inh -3, tim10-1 inh -5, V-ATPase pH -2, TIM10 inh -15 and SKKanGAS inh -1.
`Cc1nc(N(C)Cc2ccccc2)c2nnn(Cc3ccccc3)c2n1` gave PfHsp90 set2 23, tim23-1 inh 25, tim10-1 inh 18, V-ATPase pH 0, TIM10 inh 10 and SKKanGAS inh 28.
COc1ccc(OCC(=O)N2N=C(C(F)F)CC2(O)C(F)F)cc1 (stereo not drawn) was read as PfHsp90 set2 16, tim23-1 inh 21, tim10-1 inh 53*, V-ATPase pH 0, TIM10 inh 2, SKKanGAS inh 12 and tim10-1 conf 43*.
CCN(CC)S(=O)(=O)c1ccc(C)c(NC(=O)/C=C/c2cccs2)c1 was read as PfHsp90 set2 4, tim23-1 inh 28, tim10-1 inh 45*, V-ATPase pH 0, TIM10 inh 28, SKKanGAS inh -3 and tim10-1 conf 30*.
COc1ccccc1N1CCN(CC(=O)Nc2c(C)n(C)n(-c3ccccc3)c2=O)CC1 was read as PfHsp90 set2 6, tim23-1 inh 2, tim10-1 inh -1, V-ATPase pH -2, TIM10 inh 9 and SKKanGAS inh 4.

Source: PubChem
